Inconclusive results are not listed. Active and inactive are the calls of the source. Calls come from the whole dose curve; as a rule, active = well fitted inhibition curve with a large enough effect; inconclusive = small, poorly fitted or top-dose-only effect, or effect the other way; inactive = flat fitted curve, though single readings scatter.
target: Menin (Homo sapiens) (UniProt O00255); assay: Confirmation of Inhibitors Targeting the Menin-MLL Interaction in MLL Related Leukemias: Confirmation in an HTRF (commercial TR-FRET) Assay using His-tagged menin and biotin-labeled MLL peptide; settings: His-menin / biotin-MLL peptide binding; series mostly up to 126 µM; activity change, negative = inhibition: at the top concentration
Sequence (O00255 whole entry, looked up): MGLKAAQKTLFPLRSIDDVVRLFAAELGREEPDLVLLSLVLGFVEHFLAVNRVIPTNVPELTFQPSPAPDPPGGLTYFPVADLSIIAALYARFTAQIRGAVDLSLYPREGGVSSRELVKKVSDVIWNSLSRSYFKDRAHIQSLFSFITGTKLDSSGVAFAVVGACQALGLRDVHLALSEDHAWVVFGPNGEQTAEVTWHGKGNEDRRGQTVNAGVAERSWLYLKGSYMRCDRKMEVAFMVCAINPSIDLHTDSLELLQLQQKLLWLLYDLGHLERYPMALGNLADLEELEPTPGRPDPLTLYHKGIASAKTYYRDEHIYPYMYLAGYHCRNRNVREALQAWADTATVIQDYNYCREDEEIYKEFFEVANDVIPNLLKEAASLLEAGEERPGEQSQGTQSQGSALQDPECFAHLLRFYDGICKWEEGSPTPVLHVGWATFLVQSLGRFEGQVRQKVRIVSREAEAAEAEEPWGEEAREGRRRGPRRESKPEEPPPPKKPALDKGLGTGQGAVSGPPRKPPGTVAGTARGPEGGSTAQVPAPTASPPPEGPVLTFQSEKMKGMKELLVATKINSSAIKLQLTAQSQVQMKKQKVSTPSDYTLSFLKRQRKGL
How it was run: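 HTRF: His6-menin (200 nM) and biotin-MLL-w.t. peptide (80 nM) preincubated 15 min, then compounds 1 hr at ambient, before Eu-cryptate anti-His (3.5 nM) and streptavidin-XL665 (10 nM) for 1 h; 50 mM Tris-HCl pH 7.5, 50 mM NaCl, 1 mM DTT, BSA.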
% is set by controls: 0 for no effect and ±100 for the full control effect; potency is the fitted concentration of half-maximal effect.

Activity change, negative = inhibition, inactive:
COc1ccc(N(C(=O)c2ccncc2)S(=O)(=O)c2ccc(Cl)cc2)cc1 8.53%
O=C(C1=C(O)C(=O)N(CCN2CCOCC2)C1c1cccc(Br)c1)c1cccs1 (stereo not given) -7.5% [at 383 µM]
O=S(=O)(Nc1cccc(-c2cn3cccnc3n2)c1)c1ccccc1 -4.98% [at 383 µM]
CN(C)CCCOc1ccc2c(c1)Sc1ccccc1CC2=O -10.1%
NC(=O)C1CCN(C2=C(Cl)C(=O)c3ccccc3C2=O)CC1 26% [at 383 µM]
CCc1nnc(NC(=O)C2(C)COC(c3ccc(OC)cc3)OC2)s1 (stereo not given) -0.226%
CCCC(=O)NC(c1ccccc1Cl)c1ccc2cccnc2c1O (stereo not given) -11.8%
NC(=O)[C@@H]1CCCNc2c(I)cc([N+](=O)[O-])cc2C(=O)N[C@@H](CCCN=C(N)N)C(=O)N[C@@H](CCCN=C(N)N)C(=O)N1 -15.7% [at 383 µM]
CCOC(=O)c1cnc2ccc(OC)cc2c1Nc1ccc(N2CCN(C)CC2)cc1 -21.7% [at 383 µM]
COCCNC(=O)C(OC(=O)c1nsc(Cl)c1Cl)C(C)C (stereo not given) 5.03%
O=C(O)c1cc(S(=O)(=O)O)cc(Nc2c3ccccc3nc3ccccc23)c1O 3.8% [at 383 µM]
CCN(CC)c1nc(-c2ccc(C(=O)NN)cc2)nc(-c2ccc(C(=O)NN)cc2)n1 -7.98% [at 383 µM]
CCCN(CCC)CCCNC(=O)c1cc2c(=O)[nH]c3ccccc3c2s1 5.66%
CCc1oc2ccccc2c1C(=O)c1cc(Br)c(O)c(Br)c1 -10.4%
C=C1CCC[C@]2(C)C[C@H]3OC(=O)C(CNCCN(CC)CC)[C@H]3CC12 (stereo not given in full) 0.515%
CN[C@H]1[C@H](O)[C@@H](O[C@@H]2[C@H](O)[C@@H](O[C@H]3OC(CN)=CC[C@H]3N)[C@@H](N)C[C@H]2N)OC[C@@]1(C)O -7.69%
CCc1ccc(NC(=O)CSc2nc(O)cc(=O)n2C2CCCC2)cc1 -14.9%
O=C(Nc1nnc(-c2ccccc2SCc2ccccc2)s1)Nc1ccccc1F -20.5%
CCOC(=O)N1CCN(C(=O)c2oc3ccc(S(=O)(=O)N(CC)CC)cc3c2C)CC1 -0.309% [at 383 µM]
CC(=O)c1cccc(NS(=O)(=O)c2ccc(N/C=C\C(=O)c3ccc(F)cc3)cc2)c1 -12.9%
CCCNC(=O)c1ccc2c(=O)c(O)c(C)[nH]c2c1 1.6%
COc1ccccc1N(CC1CO1)S(=O)(=O)c1ccccc1 (stereo not given) 2.5%
Cc1cccc(Nc2nnc(SCC(=O)NC(=O)Nc3ccc4c(c3)OCCO4)s2)c1 -25.2%
COc1ccc(OC)c(C2C3=C(N=c4s/c(=C\c5cccc(O)c5)c(=O)n42)c2ccccc2CC3)c1 (stereo not given) -16.6%
CN1CCN(CC(=O)c2ccccc2F)CC1 7.33%
CCOc1ccc(CCNC(=O)C(C)N2C(=O)CC(C)(C)Sc3ccccc32)cc1 (stereo not given) 10.9%
O=C(NNCS(=O)(=O)O)c1ccncc1 -1.81%
COc1cc(SC)ccc1C(=O)Nc1cccc(C2OCCCO2)c1 -11.9% [at 383 µM]
O=C(CSc1nnc(-c2c[nH]c3ccccc23)o1)c1ccc(-c2ccccc2)cc1 -14.1%
Cc1ccc(F)c(C2C3C=CCC(C)C3C(=O)N2Cc2ccccc2)c1 (stereo not given) -0.648%
COc1ccc(C)cc1N(C(=O)c1snc(C(N)=O)c1N)C(C(=O)NC1CCCC1)c1ccc(F)cc1 (stereo not given) -1.82% [at 383 µM]
O=S(=O)(NCCc1c[nH]c2ccccc12)c1ccccc1 1.89% [at 383 µM]

Potency, active:
N=C1c2ccccc2CN1c1ccc(N2CCOCC2)c(S(=O)(=O)Nc2ccc(Cl)cc2)c1 79.4 µM
CC(=O)Nc1ccc(-c2cc(-c3ccc(NC(C)=O)cc3)nc(-c3ccc(NC(C)=O)cc3)n2)cc1 79.4 µM
CCOc1cc(CNCCc2ccc(S(N)(=O)=O)cc2)ccc1OCc1ccccc1 251 µM

— PubChem BioAssay AID2778 (National Center for Advancing Translational Sciences (NCATS), 2010)
